Source: PubChem BioAssay
12-hLO inh: blocks human 12-lipoxygenase activity; Potency, µM (top dose mostly 57.1 µM), inactives show at the highest dose activity change, negative = inhibition, usual class: inhibitors; 0.12% of 150,000 active; AID 1452; purified 12-hLO, xylenol orange hydroperoxide absorbance; active means well fitted curve in the direction sought with a large enough effect; inconclusive means small, poorly fitted or top-dose-only effect, or another doubt; inactive means no such curve, though single readings can be large; an effect the other way counts as inactive or inconclusive; further: potency means the concentration at half of the fitted maximal effect; nearly all actives have a fitted effect of over 55% in size
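Hydroperoxide output read as Fe(III)-xylenol orange absorbance, 573-to-405 nm ratio, after 30 min reaction with 40 uM arachidonic acid. Enzyme: 150 nM purified human 12hLO, 15 min compound preincubation; 25 mM Hepes pH 7.0, room temperature.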
IMPase Li inh: cell-permeable IMPase inhibitors with lithium potentiation; CHO-M1 cells, IP1 TR-FRET (IP-One), carbachol + lithium; Potency, µM (highest dose often 59.4 µM), inactives show top-dose activity, negative = IMPase inhibition, most hits filed as inhibitors; 0.35% of 210,000 active; active means well fitted curve in the direction sought with a large enough effect; inconclusive means small, poorly fitted or top-dose-only effect, or another doubt; inactive means no such curve, though single readings can be large; an effect the other way counts as inactive or inconclusive;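 further: IP1 builds up when IMPase is blocked and the TR-FRET signal falls; potency means the concentration at half of the fitted maximal effect; plate controls were basal vehicle for no effect and high inhibitor control for full effect; nearly all actives have a fitted effect of over 50% in size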
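CHO cells stably expressing M1 receptor (2000/well, cultured 16–30 h) treated 30 min at 37C with compound plus low lithium. Cytosolic IP1 by TR-FRET (665/620 ratio and 620 channel) after 10 min lysis; AC50 by Hill fit.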
ALDH1A1 inh: ALDH1A1 (human) enzyme inhibition; P00352; Purified ALDH1A1, NADH fluorescence, propionaldehyde substrate; Potency, µM (top dose mostly 75.3 µM), for inactives: top-dose activity, negative = inhibition, most hits filed as inhibitors; 7.3% of 220,000 active; AID 1030;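 further: potency means the concentration at half of the fitted maximal effect; plate controls were no enzyme wells and a reference inhibitor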
IMPase inh: membrane-permeable compound that blocks inositol monophosphatase | P97697 | CHO-M1 cells, IP1 accumulation, HTRF TR-FRET ratio | inhibition (IP1 accumulation), % at 46.1 µM | 120,000 tested, under 10 active | AID 901; active means well fitted curve in the direction sought with a large enough effect in the signal ratio, not every such curve was filed as active; inconclusive means small, poorly fitted or top-dose-only effect, or a change in a side signal; inactive means no such curve, though single readings can be large or run the other way; the % refers to the signal ratio;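 further: cells stimulated with carbachol in lithium chloride buffer; plate controls were DMSO basal wells for no effect and reference inhibitor wells for full effect; higher means more IMPase inhibition seen as more IP1 and lower FRET ratio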
Target sequence (P97697 whole entry, looked up): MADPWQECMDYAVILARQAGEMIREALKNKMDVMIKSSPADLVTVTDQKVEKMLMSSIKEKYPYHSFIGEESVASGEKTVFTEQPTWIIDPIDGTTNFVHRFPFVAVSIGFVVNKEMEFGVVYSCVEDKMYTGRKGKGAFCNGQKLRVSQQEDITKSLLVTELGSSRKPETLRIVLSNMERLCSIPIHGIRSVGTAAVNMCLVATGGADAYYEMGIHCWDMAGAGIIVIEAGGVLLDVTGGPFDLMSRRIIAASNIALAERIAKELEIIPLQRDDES
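Carbachol-driven Gq signalling in CHO-M1 cells (2000/well) generates IP1. Compounds that block IMPase raise IP1 and so reduce the FRET signal from Eu-anti-IP1 and d2-IP1 after a 10 min room-temperature lysis.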
PNC inhibitor: blocks assembly of the perinucleolar compartment; activity change (PNC), negative = inhibition, % at 10 µM; PC3M PTB-GFP, PNC prevalence imaging, 16 h; active compounds read low; 3.1% of 140,000 active;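 active means readout at or below -70, meaning at least 70% loss of cells showing the perinucleolar compartment, a nuclear body marking cancer cells; inconclusive means readout between -30 and a set limit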;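 further: plate controls were DMSO wells for no effect and camptothecin positive control wells for full effect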
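PC3M cells stably expressing PTB-GFP, 750–1000 cells/well, treated 16 h at 37 °C with compound (23 nl of library stock), in duplicate. After paraformaldehyde fixation and Hoechst stain, imaged at 20x; PNC prevalence scored by image analysis.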
HPGD block: blocks human HPGD enzyme activity; P15428; purified HPGD, NADH fluorescence kinetic, PGE2 substrate; Potency, µM, inactives show at the highest dose activity change, negative = inhibition, most hits filed as inhibitors; 4.3% of 150,000 active; AID 894; further: potency means the concentration at half of the fitted maximal effect
Target sequence (P15428 whole entry, looked up): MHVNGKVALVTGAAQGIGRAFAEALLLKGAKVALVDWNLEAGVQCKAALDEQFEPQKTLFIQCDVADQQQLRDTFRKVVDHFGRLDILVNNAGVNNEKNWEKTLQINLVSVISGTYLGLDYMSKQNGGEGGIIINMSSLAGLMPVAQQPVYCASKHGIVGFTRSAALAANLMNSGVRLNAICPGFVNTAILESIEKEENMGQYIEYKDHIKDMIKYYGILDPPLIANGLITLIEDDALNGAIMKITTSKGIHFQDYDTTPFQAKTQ
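20 nM HPGD preincubated 15 min at room temperature with compound in 50 mM Tris-HCl pH 8, 0.01% Tween 20. Started with 1 mM NAD+ and 30 uM prostaglandin E2; NADH fluorescence (360/450 nm) read 5 times over 30-s intervals, last minus first.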
An asterisk follows results filed as active; ? = inconclusive; nt = not tested or not shown; ! = repeats disagree; [ ] = remark or other dose. The list is not random: actives were taken first. Their share in the collection is about 11%. Unless noted, the call rests on the fitted dose curve; in most records, active means well fitted inhibition curve with a large enough effect (not every such curve was filed as active); inconclusive means small, poorly fitted or top-dose-only effect, or another doubt; inactive means no such curve, though single readings can be large or run the other way. Unless noted, on the % scale 0 is the no-effect control and ±100 the full control effect.

SMILES | 12-hLO inh | IMPase Li inh | ALDH1A1 inh | IMPase inh | PNC inhibitor | HPGD block
O=c1[nH]c(=S)n(Cc2ccc(F)cc2)c(O)c1/C=N/N1CCCCC1 | -2% | 12% | ? | nt | ? | -18%
Cc1ccc(-n2c(C)nc3ccccc3c2=O)c(C)c1 | nt | nt | 22% | nt | nt | nt
CCN(CC)C(=O)c1ccc(NC(=O)c2cccc(F)c2)cc1 | -6% | 4%[38.3 µM] | 1% | 2 | 1 | 14µM*
Cc1nc2ccc(Cl)cn2c1P(=S)(N1CCOCC1)N1CCOCC1 | 0% | 2%[38.3 µM] | 10% | 8 | 63 | -4%
COc1ccc(CNCC(=O)N2CCC3(CC2)OCCO3)cc1 | -6% | -6%[38.3 µM] | ? | -3 | -13 | -5%
N#CC(C#N)=Cc1cc(O)c(O)c(O)c1 | ? | 47% | 28µM* | 36 | nt | ?
CCCn1c(C(=O)c2ccc(OC)cc2)nc2ccccc21 | nt | 12% | -11% | nt | nt | nt
O=c1[nH]c(O)c(N=Nc2ccc([N+](=O)[O-])cc2)c(=O)[nH]1 | nt | -6% | ? | nt | nt | nt
Clc1ccc(C(Cl)(Cl)Cl)cc1Cl | -3% | -2% | 0% | nt | nt | 1%
Cc1ccc(NC(=S)NCC2CCCO2)cc1 (configuration not stated) | -1% | -7%[38.3 µM] | -13% | 3 | -30 | 25µM*
CN[C@H](Cc1ccccc1)c1cccc(OC)c1O | -3%[11.4 µM] | 0% | 5%[13.5 µM] | nt | nt | -6%
COc1ccc(C2SCC(=O)Nc3c2c(C)nn3-c2ccccc2)cc1 (configuration not stated) | -15% | 32%[38.3 µM] | -4% | 4 | 54 | 13µM*
CCOc1ccc(-n2c(O)c(N=Nc3c(C)n(C)n(-c4ccccc4)c3=O)c(=O)[nH]c2=O)cc1 | nt | nt | 16µM* | nt | nt | nt
O=C(c1csc2c1CCCCC2)N1CCC2(CC1)OCCO2 | -5% | -12%[38.3 µM] | 8.9µM* | 1 | ? | ?
CN(C)C1C(=O)C(C(N)=O)=C(O)[C@@]2(O)C(=O)C3=C(O)c4c(O)cccc4[C@](C)(O)C3C(O)C12 (some centres not stated) | -2% | ? | -7% | nt | nt | ?
CCCCN1C(=O)NC(=O)C2(Cc3cc(C)ccc3N(C)C2)C1=O (configuration not stated) | -1% | 22%[38.3 µM] | 10µM* | -11 | ? | -10%
Cc1ccc(S(=O)(=O)Nc2cc(C(=O)N3CCC4(CC3)OCCO4)ccc2N2CCCCC2)cc1 | -5% | 37%[38.3 µM] | 4µM* | 8 | 81 | -25%
CC(=O)c1ccc2c(c1)C1C(Cl)C(Sc3ccccc3[N+](=O)[O-])CC1C(C(=O)O)N2 (configuration not stated) | -8% | 37% | 1.8µM* | 4 | -4 | ?
CC1CCN(CC(=O)c2ccc3c(c2)OCCO3)CC1 | nt | 7% | 7.9µM* | nt | nt | nt
O=NN(c1ccccc1)c1ccccc1 | -9% | 9% | ? | nt | nt | -6%
COc1ccc(/C=C2/C(=O)N(Cc3ccco3)C(=O)N(C(C)C)C2=O)cc1 | -4% | 5% | 4µM* | nt | 4 | 22µM*
CC(C)(C)NCC(O)c1ccccc1Cl (configuration not stated) | -2% | 6% | -5% | nt | nt | -12%
C/C(=N\NC(=S)Nc1ccccc1)c1c(O)n(C)c(=O)n(C)c1=O | 2% | 4% | 0.79µM* | nt | -1 | ?
CCOc1ccc(N2C(=O)NC(=O)/C(=C\c3cc(OC)c(OC)cc3[N+](=O)[O-])C2=O)cc1 | -15% | 6% | 11µM* | nt | -3 | 28µM*
c1ccc2c(c1)CCNC2 | 3% | -8% | 4% | nt | nt | -6%
SMILES | 12-hLO inh | IMPase Li inh | ALDH1A1 inh | IMPase inh | PNC inhibitor | HPGD block
Cc1cc(C=C(C#N)C#N)ccc1N1CCCC1 | nt | 22% | ? | nt | nt | nt
O=C1N[C@@]2(CN3CCC2CC3)C(=O)N1CN(Cc1ccccc1)c1ccccc1 | 1%[11.4 µM] | -7% | 15%[13.5 µM] | nt | nt | -12%
N[C@H](Cc1ccc(N(CCCl)CCCl)cc1)C(=O)O | 3% | nt | nt | 0 | nt | nt
Cc1cc(C)cc(N2C(=O)NC(=O)/C(=C\c3cccn3-c3ccccc3)C2=O)c1 | 2% | 18% | -8% | nt | ? | 7.1µM*
O=[N+]([O-])c1ccc(F)c([N+](=O)[O-])c1 | 2% | 10% | 20µM* | nt | nt | -24%
Cc1cccc(C)c1O | -6% | 3% | ? | nt | nt | -2%
CC1CCCN(CC(=O)c2ccc(Cl)c(Cl)c2)C1 (configuration not stated) | nt | 15% | 2µM* | nt | nt | nt
COc1cccc(-n2c(/C=C/c3ccc(O)c(O)c3)nc3ccccc3c2=O)c1 | nt | 5% | 25µM* | nt | nt | nt
O=C(COc1ccc(Cl)cc1)NC1CN2CCC1CC2 (configuration not stated) | -3% | 5%[38.3 µM] | 21% | 16 | -1 | -4%
Nc1ncnc2c1ncn2[C@@H]1O[C@H](COP(=O)(O)OP(=O)(O)OP(=O)(O)O)[C@H]2OC3(O[C@H]21)C([N+](=O)[O-])=CC(=[N+]([O-])[O-])C=C3[N+](=O)[O-] (some centres not stated) | 16%[0.00818 µM] | -5% | ? | nt | nt | ?
CN(C)CCC(C#N)(c1ccccc1)c1ccccc1 | 2%[11.4 µM] | 17% | -9%[13.5 µM] | nt | nt | -8%
O=[N+]([O-])c1ccc2nc(N3CCNCC3)ccc2c1 | 6% | 3% | 25µM* | 6 | nt | -16%
Clc1nc(Cl)nc(Nc2ccccc2Cl)n1 | -3% | 2% | -1% | nt | nt | -3%
O=C(c1ccc(CNS(=O)(=O)c2ccc(Br)cc2)cc1)N1CCC2(CC1)OCCO2 | 0% | -3% | 2% | nt | 22 | -17%
Cc1ccc(-n2nc(C)c3c2NC(=O)CSC3c2ccc3c(c2)OCO3)cc1 (configuration not stated) | ? | 8%[38.3 µM] | ? | 8 | 48 | 18µM*
C1CCOC1 | 0% | 9% | ? | nt | nt | -3%
